Source: the antibiotic and cytotoxicity screens of Wong et al. (2023)
About 3,300 (8.5%) of roughly 39,000 compounds were called active. The entries come from a sample that favours actives as a whole.

tested on: HepG2; assay: cytotoxicity call (relative viability < 0.9); conditions: 10 µM

| SMILES | cytotoxicity call |
| --- | --- |
| CO[C@H]1CN(C)C(=O)c2ccc(NS(=O)(=O)CC(F)(F)F)cc2OC[C@H](C)N(C(=O)NC(C)C)C[C@@H]1C | inactive |
| COCCNC(=O)C[C@H]1CC[C@@H]2[C@H](COC[C@H](O)CN2C(=O)Nc2ccccc2OC)O1 | active |
| COCC(=O)Nc1c(I)c(C(=O)NC[C@@H](O)CO)c(I)c(C(=O)N(C)C[C@@H](O)CO)c1I | inactive |
| COc1ccc(NC(=O)Nc2ccc3c(c2)CC(=O)N([C@@H](C)CO)C[C@H](C)[C@H](CN(C)Cc2ccc(Cl)c(Cl)c2)O3)cc1 | active |
| C[C@H]1CCCCO[C@H](CN(C)S(=O)(=O)c2ccc(Cl)cc2)[C@@H](C)CN([C@@H](C)CO)C(=O)c2cc(NS(=O)(=O)c3ccc(F)cc3)ccc2O1 | active |
| Cc1noc(C)c1NC(=O)Nc1ccc2c(c1)C(=O)N([C@H](C)CO)C[C@H](C)[C@H](CN(C)C(=O)Cc1ccccc1)OCCCC[C@H](C)O2 | inactive |
| C[C@@H]1CN([C@@H](C)CO)C(=O)Cc2cc(NC(=O)Nc3cccc4ccccc34)ccc2O[C@H]1CN(C)Cc1ccc(C(F)(F)F)cc1 | inactive |
| C[C@@H]1CCCCO[C@@H](CN(C)C(=O)CCCN(C)C)[C@H](C)CN([C@H](C)CO)C(=O)c2cc(NC(=O)Nc3cccc4ccccc34)ccc2O1 | inactive |
| CCc1c(O)cc(O)c(C(=O)c2ccc(OCCN3CCOCC3)c(OC)c2)c1CC(=O)N(CCOC)CCOC | active |
| COc1ccc(S(=O)(=O)Nc2ccc3c(c2)CC(=O)N([C@@H](C)CO)C[C@@H](C)[C@@H](CN(C)S(C)(=O)=O)O3)cc1 | inactive |
| C[C@H](CO)N1C[C@H](C)[C@H](CN(C)Cc2ccc(C(=O)O)cc2)OCCCC[C@H](C)Oc2ccc(NS(=O)(=O)c3ccc(Cl)cc3)cc2C1=O | inactive |
| C[C@@H]1CN([C@H](C)CO)C(=O)c2cc(NS(=O)(=O)c3ccccc3)ccc2O[C@@H](C)CCCCO[C@H]1CN(C)C(=O)Nc1ccc(C(F)(F)F)cc1 | inactive |
| C[C@@H]1CCCCO[C@@H](CN(C)CC2CC2)[C@H](C)CN([C@@H](C)CO)C(=O)c2cc(NC(=O)c3ccccc3)ccc2O1 | inactive |
| Cc1ccc(S(=O)(=O)N(C)C[C@@H]2Oc3ccc(N(C)C)cc3CC(=O)N([C@@H](C)CO)C[C@H]2C)cc1 | inactive |
| C[C@H](CO)N1C[C@H](C)[C@@H](CN(C)Cc2ccc(Oc3ccccc3)cc2)Oc2c(NC(=O)CCCCCC(=O)Nc3ccccc3N)cccc2C1=O | inactive |
| C[C@@H]1CN([C@H](C)CO)C(=O)Cc2cc(NC(=O)C3CCCCC3)ccc2O[C@@H]1CN(C)C(=O)Nc1ccc(C(F)(F)F)cc1 | inactive |
| COc1ccc2c3c(n(c2c1)C)[C@H](CO)N(C[C@]13CCN(CC1)C(=O)Nc1cccc(c1)F)C(=O)CN1CCOCC1 | inactive |
| CN1CCN(C(=O)C[C@@H]2CC[C@H]3[C@H](COc4ccc(NC(=O)C5CCOCC5)cc4C(=O)N3C)O2)CC1 | inactive |
| O=C1O[C@H](c2ccccc2)[C@H](c2ccccc2)N2[C@H]1[C@@H](C(=O)O)[C@]1(C(=O)Nc3ccc(C#CC4=CCCCC4)cc31)[C@H]2c1ccccc1OCCO | active |
| O=C(C[C@@H]1C[C@H]2c3cc(NC(=O)C4CCOCC4)ccc3O[C@H]2[C@H](CO)O1)NCc1ccc(Cl)cc1 | inactive |
| CC(C)CC#Cc1cnc2c(c1)C(=O)N([C@H](C)CO)C[C@H](C)[C@H](CN(C)S(=O)(=O)c1cn(C)cn1)O2 | inactive |
